# Records with an inconclusive call do not appear. A call without a number means that no potency is given here. The source made the active and inactive calls. The call rests on the fitted dose curve; in most records, active means well fitted inhibition curve with a large enough effect; inconclusive means small, poorly fitted or top-dose-only effect; inactive means no such curve, though single readings can be large or run the other way.
# Biological target: N-terminal Xaa-Pro-Lys N-methyltransferase 1 (Homo sapiens) (UniProt Q9BV86)
# Sequence (Q9BV86 whole entry, looked up): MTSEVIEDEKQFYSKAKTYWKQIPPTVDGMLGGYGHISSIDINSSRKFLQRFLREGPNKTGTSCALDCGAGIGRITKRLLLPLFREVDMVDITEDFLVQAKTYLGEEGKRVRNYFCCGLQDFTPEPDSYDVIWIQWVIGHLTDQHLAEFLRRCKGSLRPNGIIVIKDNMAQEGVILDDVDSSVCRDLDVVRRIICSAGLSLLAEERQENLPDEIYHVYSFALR
# Test: qHTS Assay for Inhibitors of N-terminal methyltransferase 1 (NTMT1): MTaseGlo Confirmatory Screen, Round 2
# Conditions: NTMT1 enzyme, MTase-Glo SAH luminescence; series mostly up to 57.4 µM
# Excerpt: Assay Submitter (PI): Rong Huang Ph.D, Purdue University, West Lafayette, IN 47907
# The N-terminal methytransferase 1 is the first methyltransferase that methylates protein alpha-N-amines and plays an important role in regulating cell mitosis, chromatin interactions and DNA repair. It is observed to be over-expressed in various cancer patient tissues like malignant melanoma and colorectal cancer tissues. Knockdown of NTMT1 in cancer cells causes cell mitotic defects and enhances sensitivity to DNA damaging chemotherapeutics. […] These critical cellular processes in which NTMT1 is implicated, coupled with emerging links to cellular dysfunction, strengthen the inference that NTMT1 is a compelling novel anticancer target. Progress have been made in understanding the molecular properties of NTMT1 and the biological consequences of protein alpha-N-terminal methylation, but there are no specific small molecule probes available for NTMT1 to fully characterize its MTase activity. To address this unmet need, a panel of assay is created and established to enable quantitative high-throughput screening (qHTS) for novel, potent, and selective small molecule NTMT1 inhibitors. Two orthogonal qHTS that use different reagents (ThioGlo vs. MTaseGlo) are developed for primary robotic screening against the NCATS chemical library of more than 400,000 small molecules. Identified inhibitors are reacquired, validated, and further characterized.
# MTaseGlo Assay is a luminescence screen that measure the activity of methyltransferases based on the reaction product S-adenosyl homocysteine (SAH). The substrate SAM is converted to SAH upon enzyme activation. MTase-Glo reagent and detection solution convert SAH to ATP and measure the light from the luciferase reaction.
# Early Translation Branch (ETB)
# National Center for Advancing Translational Sciences (NCATS)
# National Institute of Health (NIH)
# NTMT1 enzyme, substrate SPKRIA, control peptide RCC1-6 is provided by the Huang laboratory.
# In brief, 3 µL of enzyme mixture (final concentrations of 125 nM and 100 µM for NTMT1 and SAM, respectively) into all wells of a 1,536-well solid-bottom white plate (Greiner Bio One, Monroe, NC). 23 nL of DMSO or Ac-RCC1-10 (final concentration range 234 nM to 143 microM) was transferred via Wako Pin-tool (Wako Automation, Richmond, VA) and incubated (RT) for ~15 minutes. Next, 1 µL of substrate (final concentration 1 µM) or buffer was dispensed, and the reaction proceeded for 30 minutes (RT, protected from light) followed by a 1 microL addition of [5X] MTase-Glo Reagent(R). Samples were incubated (RT, protected from light) for 30 minutes to allow for SAH to be converted to ADP, followed by a 5 microL addition of [1X] MTase-Glo Detection Solution(R) to allow for ADP to be converted to ATP, which was then detected with a luciferase reaction. Samples were centrifuged for 15 seconds at 1,000 RPM's, followed by a RT incubation for 30 minutes. Plates were then read using Luminescence optics on a ViewLux detector. Data were normalized to no-enzyme (0% activity) and no-inhibitor (DMSO; 100%) controls, and the resulting percent inhibition data were fitted to a 4-parameter Hill equation using Graphpad Prism.
# Potency means the concentration at half of the fitted maximal effect.
row,Structure (SMILES),Potency
1,Clc1ccc(N2CC3CCC(C2)N3)nn1,inactive
2,CC(=O)c1c(O)c(C)c(O)c(Cc2c(O)c3c(c(C(=O)/C=C/c4ccccc4)c2O)OC(C)(C)C=C3)c1O,inactive
3,CNCCc1c[nH]c2ccc(O)cc12,inactive
4,CN(N=O)c1cc(O)ccc1O,inactive
5,N#CC(C#N)=Cc1ccc(O)c(O)c1,inactive
6,NCC(O)c1cc(O)c(O)cc1F (stereo not drawn),inactive
7,CC(N)Cc1c[nH]c2ccc(O)cc12 (stereo not drawn),inactive
8,O=S1(=O)N(CCN2CC=C(c3c[nH]c4cc(F)ccc34)CC2)c2cccc3c2N1CCC3,inactive
9,CC(N)[C@H](O)c1ccc(O)c(O)c1 (stereo partly drawn),inactive
10,O=[N+]([O-])/C=C/c1ccc2c(c1)OCO2,inactive
11,NC(=O)CI,8.91 µM (active)
12,N#C/C(=C/c1ccc(O)c(O)c1)C(N)=S,inactive
13,c1ccc(CCCN2CCN(CCOC(c3ccccc3)c3ccccc3)CC2)cc1,inactive
14,O=[N+]([O-])c1ccc2nc(N3CCNCC3)ccc2c1,inactive
15,NC(N)=Nc1ccc2[nH]c3c(c2c1)C[C@@]1(O)[C@H]2Cc4ccc(O)c5c4[C@@]1(CCN2CC1CC1)[C@H]3O5,25.1 µM (active)
16,CCn1cnc2c(Nc3cccc(Cl)c3)nc(N[C@@H]3CCCC[C@@H]3N)nc21,11.2 µM (active)
17,COc1ccc2c(c[n+](C)c3c4cc5c(cc4ccc23)OCO5)c1OC,inactive
18,O=[N+]([O-])c1cc(O)c(O)c([N+](=O)[O-])c1,inactive
19,COC[C@H]1OC(=O)c2coc3c2[C@@]1(C)C1=C(C3=O)C2CCC(=O)[C@@]2(C)C[C@H]1OC(C)=O (stereo partly drawn),inactive
20,O=C1CC[C@@]2(O)C3Cc4ccc(O)c5c4C2(CCN3CC2CC2)[C@H]1O5 (stereo partly drawn),inactive
21,NC(Cc1cc(O)c(O)cc1O)C(=O)O (stereo not drawn),15.8 µM (active)
22,CC(C)=CCOc1c2occc2cc2ccc(=O)oc12,inactive
23,CCCN(CCC)[C@H]1CCc2c(F)ccc(O)c2C1,inactive

# — PubChem BioAssay AID1347147 (National Center for Advancing Translational Sciences (NCATS), 2019)
